According to PubChem BioAssay (NCI):
“And” between values parts separate entries of the source, which are not always exact repeats. Equal values may be shown once. This is part of a sample that, as a whole, favours compounds with a hit. Of some 83,000 tested, about 20% had one in any assay.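 Percent growth is the endpoint: 0 to 100 indicates growth inhibition (40 means 60% inhibition), 0 means no net growth, and negative values indicate cell death.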 The source made the active and inactive calls. Rule for the calls: active = growth percent below 10; inactive = the rest.

Legend:
Test in all cases: NCI-60 one-dose screen, 48 h (100 = growth as untreated, 0 = no growth, -100 = all killed)
UACC-62 melanoma = tested on: UACC-62 melanoma
TK-10 renal = tested on: TK-10 renal
HCT-15 colon = details: 10 µM
HT29 colon = details: 10 µM
SNB-75 CNS = details: 10 µM
SNB-19 CNS = details: 10 µM
PC-3 prostate = details: 10 µM
SK-MEL-5 melanoma = details: 10 µM
LOX IMVI melanoma = details: 10 µM
SK-MEL-28 melanoma = details: 10 µM
SK-MEL-2 melanoma = details: 10 µM
SN12C renal = details: 10 µM
UO-31 renal = details: 10 µM
ACHN renal = details: 10 µM
CAKI-1 renal = details: 10 µM
A498 renal = details: 10 µM
HL-60(TB) leukemia = details: 10 µM
CCRF-CEM leukemia = details: 10 µM
EKVX NSCLC = details: 10 µM

CC1CCC2(OC1)OC1C(O)C3C4CCC5CC(OC6OC(CO)C(OC7OC(CO)C(O)C(OC8OCC(O)C(O)C8O)C7OC7OC(CO)C(O)C(OC8OC(CO)C(O)C(O)C8O)C7O)C(O)C6O)C(O)CC5(C)C4CCC3(C)C1C2C (configuration not stated)
growth (UACC-62 melanoma; 10 µM): 22.5% (inactive) | growth (UACC-62 melanoma; 100 µM): -89.7% (active) and -92% (active) | growth (TK-10 renal; 10 µM): -27.4% (active) | growth (TK-10 renal; 100 µM): -99% (active) and -94% (active)

CCCCCCCC[N+]12CN3CN(CN(C3)C1)C2
growth (HCT-15 colon): 96.7% (inactive) | growth (HT29 colon): 112% (inactive) | growth (SNB-75 CNS): 89.4% (inactive) | growth (SNB-19 CNS): 90.1% (inactive) | growth (PC-3 prostate): 96.7% (inactive) | growth (SK-MEL-5 melanoma): 98% (inactive) | growth (UACC-62 melanoma; 10 µM unless noted): 91.7% (inactive) | growth (LOX IMVI melanoma): 97.5% (inactive) | growth (SK-MEL-28 melanoma): 98.8% (inactive) | growth (SK-MEL-2 melanoma): 120% (inactive) | growth (SN12C renal): 96.8% (inactive) | growth (UO-31 renal): 87.9% (inactive) | growth (ACHN renal): 99.5% (inactive) | growth (CAKI-1 renal): 92.5% (inactive) | growth (A498 renal): 95.2% (inactive) | growth (HL-60(TB) leukemia): 137% (inactive) | growth (CCRF-CEM leukemia): 97.1% (inactive)

O=[P+](O)c1ccccc1
growth (HCT-15 colon): 108% (inactive) | growth (HT29 colon): 118% (inactive) | growth (SNB-75 CNS): 97.4% (inactive) | growth (SNB-19 CNS): 106% (inactive) | growth (PC-3 prostate): 93.6% (inactive) | growth (SK-MEL-5 melanoma): 106% (inactive) | growth (UACC-62 melanoma; 10 µM unless noted): 105% (inactive) | growth (LOX IMVI melanoma): 102% (inactive) | growth (SK-MEL-28 melanoma): 104% (inactive) | growth (SK-MEL-2 melanoma): 109% (inactive) | growth (SN12C renal): 104% (inactive) | growth (TK-10 renal; 10 µM unless noted): 117% (inactive) | growth (CAKI-1 renal): 103% (inactive) | growth (A498 renal): 104% (inactive) | growth (HL-60(TB) leukemia): 106% (inactive) | growth (CCRF-CEM leukemia): 79.9% (inactive)

NC(=O)c1cc([N+](=O)[O-])c(Cl)c([N+](=O)[O-])c1
growth (HCT-15 colon): 45.5% (inactive) | growth (HT29 colon): -7.93% (active) | growth (SNB-75 CNS): 98.6% (inactive) | growth (SNB-19 CNS): 107% (inactive) | growth (PC-3 prostate): 62.2% (inactive) | growth (SK-MEL-5 melanoma): 107% (inactive) | growth (UACC-62 melanoma; 10 µM unless noted): 100% (inactive) | growth (LOX IMVI melanoma): 24.7% (inactive) | growth (SK-MEL-28 melanoma): 118% (inactive) | growth (SK-MEL-2 melanoma): 154% (inactive) | growth (SN12C renal): 100% (inactive) | growth (ACHN renal): 92.7% (inactive) | growth (CAKI-1 renal): 87.6% (inactive) | growth (HL-60(TB) leukemia): 20.1% (inactive) | growth (CCRF-CEM leukemia): -32.4% (active)

O=[N+]([O-])/C=C/c1ccc([N+](=O)[O-])cc1
growth (HCT-15 colon): -30.1% (active) and 12.6% (inactive) | growth (HT29 colon): -46.8% (active) and 72.9% (inactive) | growth (SNB-75 CNS): 48.7% (inactive) and 90.1% (inactive) | growth (SNB-19 CNS): 72.6% (inactive) and 96.2% (inactive) | growth (PC-3 prostate): 43.4% (inactive) and 92% (inactive) | growth (SK-MEL-5 melanoma): 97.9% (inactive) | growth (UACC-62 melanoma; 10 µM unless noted): 71.5% (inactive) and 81.1% (inactive) | growth (LOX IMVI melanoma): -90.1% (active) and 70% (inactive) | growth (SK-MEL-28 melanoma): 82.2% (inactive) and 103% (inactive) | growth (SK-MEL-2 melanoma): -43.8% (active) and 79.7% (inactive) | growth (SN12C renal): 64.4% (inactive) and 62% (inactive) | growth (UO-31 renal): -82.9% (active) and 62.7% (inactive) | growth (ACHN renal): 21.5% (inactive) and 76.4% (inactive) | growth (CAKI-1 renal): 38.8% (inactive) | growth (A498 renal): 19.7% (inactive) and 126% (inactive) | growth (HL-60(TB) leukemia): 17.1% (inactive) and 55.2% (inactive) | growth (CCRF-CEM leukemia): 34.8% (inactive)

O=C(CBr)Nc1ccc(Cl)cc1
growth (HCT-15 colon): 17.6% (inactive) | growth (HT29 colon): 4.44% (active) | growth (SNB-75 CNS): 102% (inactive) | growth (SNB-19 CNS): 88.8% (inactive) | growth (PC-3 prostate): 93.3% (inactive) | growth (SK-MEL-5 melanoma): 78.3% (inactive) | growth (UACC-62 melanoma; 10 µM unless noted): 71.6% (inactive) | growth (LOX IMVI melanoma): -57.4% (active) | growth (SK-MEL-28 melanoma): 102% (inactive) | growth (SK-MEL-2 melanoma): 103% (inactive) | growth (SN12C renal): 85.5% (inactive) | growth (UO-31 renal): 90.1% (inactive) | growth (ACHN renal): 64% (inactive) | growth (CAKI-1 renal): 22% (inactive) | growth (A498 renal): 104% (inactive) | growth (CCRF-CEM leukemia): -28.3% (active)

CC[C@@]1(O)C[C@H](OC2CC(N(C)C)C(O)C(C)O2)c2c(cc3c(c2O)C(=O)c2c(O)ccc(O)c2C3=O)[C@H]1C(=O)OC (some centres not stated)
growth (HCT-15 colon): -43% (active) | growth (HT29 colon): -20.5% (active) | growth (SNB-75 CNS): -88% (active) | growth (SNB-19 CNS): -36.9% (active) | growth (PC-3 prostate): -57.4% (active) | growth (SK-MEL-5 melanoma): -100% (active) | growth (UACC-62 melanoma; 10 µM unless noted): -91.4% (active) | growth (LOX IMVI melanoma): -85.1% (active) | growth (SK-MEL-2 melanoma): -57.1% (active) | growth (SN12C renal): -42.7% (active) | growth (UO-31 renal): -64.7% (active) | growth (ACHN renal): -88.4% (active) | growth (CAKI-1 renal): -71.8% (active) | growth (HL-60(TB) leukemia): -68.9% (active) | growth (CCRF-CEM leukemia): -30.1% (active)

COc1cc([N+](=O)[O-])c2ncccc2c1[N+](=O)[O-]
growth (HCT-15 colon): 68.9% (inactive) | growth (SNB-75 CNS): 61.3% (inactive) | growth (SNB-19 CNS): 96% (inactive) | growth (PC-3 prostate): 66.4% (inactive) | growth (SK-MEL-5 melanoma): 95.6% (inactive) | growth (UACC-62 melanoma; 10 µM unless noted): 74% (inactive) | growth (LOX IMVI melanoma): 12.2% (inactive) | growth (SK-MEL-28 melanoma): 90.9% (inactive) | growth (SN12C renal): 71.4% (inactive) | growth (UO-31 renal): 41% (inactive) | growth (TK-10 renal; 10 µM unless noted): 27.1% (inactive) | growth (ACHN renal): 56.1% (inactive) | growth (CAKI-1 renal): 24.8% (inactive) | growth (A498 renal): 122% (inactive) | growth (HL-60(TB) leukemia): 65.5% (inactive) | growth (CCRF-CEM leukemia): 22.9% (inactive)

CC(=O)c1ccccc1O
growth (HL-60(TB) leukemia): 85.9% (inactive) and 82.5% (inactive) and 101% (inactive)

O=[N+]([O-])c1ccc(Br)c([N+](=O)[O-])c1
growth (HCT-15 colon): 36.6% (inactive) | growth (HT29 colon): 75.4% (inactive) | growth (SNB-19 CNS): 101% (inactive) | growth (PC-3 prostate): 91.8% (inactive) | growth (SK-MEL-5 melanoma): 95.8% (inactive) | growth (UACC-62 melanoma; 10 µM unless noted): 103% (inactive) | growth (LOX IMVI melanoma): 13.3% (inactive) | growth (SK-MEL-28 melanoma): 101% (inactive) | growth (SK-MEL-2 melanoma): 96.8% (inactive) | growth (SN12C renal): 90.1% (inactive) | growth (UO-31 renal): -18.2% (active) | growth (TK-10 renal; 10 µM unless noted): 102% (inactive) | growth (CAKI-1 renal): -93.5% (active) | growth (A498 renal): 98.3% (inactive) | growth (HL-60(TB) leukemia): 43% (inactive) | growth (CCRF-CEM leukemia): 46.4% (inactive)

Cc1ccc(NC(=O)CBr)cc1
growth (HCT-15 colon): 96.6% (inactive) | growth (HT29 colon): 115% (inactive) | growth (SNB-75 CNS): 97.1% (inactive) | growth (SNB-19 CNS): 96.8% (inactive) | growth (PC-3 prostate): 96.4% (inactive) | growth (SK-MEL-5 melanoma): 96.4% (inactive) | growth (UACC-62 melanoma; 10 µM unless noted): 86.8% (inactive) | growth (LOX IMVI melanoma): 49.8% (inactive) | growth (SK-MEL-28 melanoma): 102% (inactive) | growth (SK-MEL-2 melanoma): 110% (inactive) | growth (SN12C renal): 95.7% (inactive) | growth (UO-31 renal): 86.1% (inactive) | growth (CAKI-1 renal): 104% (inactive) | growth (A498 renal): 99.3% (inactive) | growth (CCRF-CEM leukemia): 23.8% (inactive)

CC(C)c1cc([N+](=O)[O-])cc([N+](=O)[O-])c1O
growth (HCT-15 colon): 108% (inactive) | growth (HT29 colon): 103% (inactive) | growth (SNB-19 CNS): 107% (inactive) | growth (PC-3 prostate): 81.4% (inactive) | growth (SK-MEL-5 melanoma): 98.4% (inactive) | growth (UACC-62 melanoma; 10 µM unless noted): 98.1% (inactive) | growth (LOX IMVI melanoma): 93.7% (inactive) | growth (SK-MEL-28 melanoma): 102% (inactive) | growth (SK-MEL-2 melanoma): 94% (inactive) | growth (SN12C renal): 103% (inactive) | growth (UO-31 renal): 85.8% (inactive) | growth (TK-10 renal; 10 µM unless noted): 98.6% (inactive) | growth (ACHN renal): 103% (inactive) | growth (CAKI-1 renal): 99% (inactive) | growth (A498 renal): 108% (inactive) | growth (HL-60(TB) leukemia): 62.2% (inactive) | growth (CCRF-CEM leukemia): 103% (inactive)

NC(=O)c1cc([N+](=O)[O-])c(Cl)c([N+](=O)[O-])c1Cl
growth (HCT-15 colon): -63.9% (active) | growth (HT29 colon): -88.4% (active) | growth (SNB-75 CNS): 65.1% (inactive) | growth (SNB-19 CNS): 74% (inactive) | growth (PC-3 prostate): 46.7% (inactive) | growth (UACC-62 melanoma; 10 µM unless noted): 5.65% (active) | growth (LOX IMVI melanoma): -50% (active) | growth (SK-MEL-28 melanoma): 39.6% (inactive) | growth (SK-MEL-2 melanoma): -14.5% (active) | growth (EKVX NSCLC): 35.8% (inactive) | growth (SN12C renal): 18.8% (inactive) | growth (UO-31 renal): -62.6% (active) | growth (TK-10 renal; 10 µM unless noted): -100% (active) | growth (ACHN renal): -89.7% (active) | growth (HL-60(TB) leukemia): -26.9% (active) | growth (CCRF-CEM leukemia): -23.5% (active)

C[CH2][Hg][S]c1ccccc1C(=O)O
growth (HCT-15 colon): -84.7% (active) | growth (HT29 colon): -59% (active) | growth (SNB-75 CNS): -43.7% (active) | growth (SNB-19 CNS): 50.6% (inactive) | growth (PC-3 prostate): 55.8% (inactive) | growth (SK-MEL-5 melanoma): -68.3% (active) | growth (LOX IMVI melanoma): -54.9% (active) | growth (SK-MEL-28 melanoma): -87.5% (active) | growth (SK-MEL-2 melanoma): -52.4% (active) | growth (SN12C renal): -60.6% (active) | growth (UO-31 renal): -61.8% (active) | growth (TK-10 renal; 10 µM unless noted): -94.2% (active) | growth (CAKI-1 renal): -95.2% (active) | growth (A498 renal): 18.1% (inactive) | growth (HL-60(TB) leukemia): -17.6% (active) | growth (CCRF-CEM leukemia): -17.5% (active)
